The sample as a whole holds a higher share of hits than the screen did.
TNAP act mid DEA = activators of human TNAP at intermediate phosphate acceptor; 64,000 tested, under 10 active; activation factor at 20 µM; P05186; purified TNAP, CDP-star luminescence, 100 mM DEA, 30 min; stronger effect = higher value; scale: 0 levamisole-inhibited, 1 vehicle-only enzyme;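 active = activation factor of at least 2 at 20 µM, relative to controls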
Target sequence (P05186 whole entry, looked up): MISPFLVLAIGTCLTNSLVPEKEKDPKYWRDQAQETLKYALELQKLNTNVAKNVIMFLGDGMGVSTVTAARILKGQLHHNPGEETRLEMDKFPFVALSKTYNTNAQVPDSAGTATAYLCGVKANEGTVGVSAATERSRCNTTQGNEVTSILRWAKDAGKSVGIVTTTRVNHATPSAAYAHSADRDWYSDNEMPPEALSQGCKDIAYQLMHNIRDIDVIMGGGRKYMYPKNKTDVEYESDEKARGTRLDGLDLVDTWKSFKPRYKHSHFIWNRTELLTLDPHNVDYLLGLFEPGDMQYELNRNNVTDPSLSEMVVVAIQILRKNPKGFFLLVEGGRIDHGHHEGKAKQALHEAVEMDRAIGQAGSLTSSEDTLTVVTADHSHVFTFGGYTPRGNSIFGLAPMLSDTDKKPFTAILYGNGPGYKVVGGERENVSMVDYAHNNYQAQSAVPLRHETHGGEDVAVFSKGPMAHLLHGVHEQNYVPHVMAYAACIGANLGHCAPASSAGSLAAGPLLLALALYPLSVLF
PLAP activator = human PLAP activation; activation fold at 20 µM; P05187; purified PLAP enzyme, luminescent substrate read-out; stronger effect = higher value; 96,000 tested, 1.2% active; in the data active = activation fold above about 2
Ec RNAP inh = Escherichia coli RNA polymerase inhibition | 62,000 tested, 0.2% active | inhibition, %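 (tested at 10 µM)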 | P0A8V2 | E. coli RNA polymerase, fluorescence transcription assay; in the data active = inhibition above about 20%
Hits are given with their value; 0 = inactive; - = no result shown.

SMILES	TNAP act mid DEA	PLAP activator	Ec RNAP inh
COCCNC(=O)c1c(N)n(Cc2ccco2)c2nc3ccccc3nc12	-	0	-
CCCC(C)(COC(N)=O)COC(=O)NC(C)C (configuration not stated)	0	-	0
CC(C)(C)OC(=O)c1c(N)n(Cc2ccco2)c2nc3ccccc3nc12	0	2.1	0
CCC(C)NC(=O)c1c(N)n(CCCOC)c2nc3ccccc3nc12 (configuration not stated)	0	2	0
CC(=O)N1N=C2C3CCN(CC3)C2C1c1ccccc1 (configuration not stated)	-	0	-
Brc1ccc(CN2CCNCC2)s1	-	0	-
CCCCn1c(O)c(C(C)=NCCCN(C)C)c(=O)[nH]c1=O	0	0	0
COc1ccc(CCNC(=O)c2c(N)n(CCN3CCOCC3)c3nc4ccccc4nc23)cc1	0	0	0
O=C(CCCOc1ccc(Cl)cc1Cl)N1CCC2(CC1)OCCO2	0	0	0
CC1(C)CC(n2[nH]c(=O)c3c2NC(=O)CSC3c2ccc(F)cc2)CCO1 (configuration not stated)	0	0	0
COCCCn1c(N)c(C(=O)OC(C)COC)c2nc3ccccc3nc21 (configuration not stated)	0	0	0
O=C(NC1(C(F)(F)F)Oc2ccc(Cl)cc2O1)N1CCC2(CC1)OCCO2 (configuration not stated)	0	-	22
CC(C)(C)N(NC(=O)c1ccccc1)C(=O)c1ccccc1	-	0	-
CCN(CC)CCNCC(=O)Nc1ccc(Cl)cc1C(=O)c1ccccc1	-	2.6	-
CC(C)CCNC(=O)c1c(N)n(CC2CCCO2)c2nc3ccccc3nc12 (configuration not stated)	0	2.1	0
Nc1c(C(=O)NCCc2ccccc2)c2nc3ccccc3nc2n1CCN1CCOCC1	0	0	0
CCC(C)NC(=O)c1c(N)n(Cc2ccc3c(c2)OCO3)c2nc3ccccc3nc12 (configuration not stated)	0	0	0
COCCOC(=O)C1=C(N)Oc2c(c(=O)oc3ccccc23)C1c1ccncc1 (configuration not stated)	0	0	0
CCC(C)NC(=O)c1c(N)n(CC2CCCO2)c2nc3ccccc3nc12 (configuration not stated)	0	2	0
Cc1cccc(C(=O)Nc2ccc(Cl)cc2C(=O)c2ccccc2)c1	-	0	-
CC(=O)OC1C2CCC1C(N1CCCC1)CC2 (configuration not stated)	-	0	-
CCCCCCN=C(C)c1c(O)n(CCCC)c(=O)[nH]c1=O	0	0	0
CCCCn1c(N)c(C(=O)NCCN2CCOCC2)c2nc3ccccc3nc21	0	2.3	0
CCCCn1c(O)c(C(CC)=NCCCN(C)C)c(=O)[nH]c1=O	0	0	21

Assay outcomes deposited in PubChem BioAssay by several laboratories.
